HT1080NT lethal – qHTS for induction of synthetic lethality in tumor cells producing 2HG: qHTS for the HT-1080-NT fibrosarcoma cell line | AID 686970, 2013 | HT-1080-NT fibrosarcoma viability, CellTiter-Glo ATP luminescence, 48 h | Potency, µM (titrated, usually from 46.1 µM), for inactives: at the highest dose activity, negative = less viability, usual class: cytotoxic | actives 1.6% (n = 360,000);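 also: NT is the 2HG producing partner of a matched IDH1 knockdown line; 0% = DMSO-treated cells and -100% = media-only wells without cells; nearly all actives have a fitted effect of over 55% in size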
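750 cells/well, RPMI + 5% FBS; 2 h settle, compound pin-transfer, 48 h at 37 degrees C. CellTiter-Glo 10 min RT, luminescence. Normalized to DMSO and media-only wells.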
HT1080 IDH1KD tx – qHTS for induction of synthetic lethality in tumor cells producing 2HG: qHTS for the HT-1080-IDH1KD cell line. HT-1080 IDH1 knockdown viability, ATP luminescence, 48 h. Potency, µM (doses to about 46.1 µM), for the others: at the top dose activity, negative = toxicity, usual class: cytotoxic. actives 2% (n = 360,000);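 also: 0% = DMSO wells and -100% = cell-free medium wells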
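Cytotoxicity counter-line: IDH1KD HT-1080, 48 h, CellTiter-Glo. Curves classed by r2, magnitude and activity.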
SW480 rereplic – A quantitative high throughput screen for small molecules that induce DNA re-replication in SW480 colon adenocarcinoma cells; SW480 DNA re-replication, Hoechst DNA content imaging, 48 h; Potency, µM (series often up to 46.1 µM), inactives show at the top dose re-replication activation, hits mostly activators; actives 1.8% (n = 340,000); AID 624297, 2012; also: % of control where 0% means no effect; nearly all actives have a fitted effect of over 55% in size
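Cells (250 per well) received 23 nL compound or DMSO by pin tool and were kept 48 hr at 37 C, 5% CO2. Nuclei were then stained with Hoechst for 40 min and scanned for DNA content.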
KB-3-1 cytotox – qHTS assay for MDR1-selective chemotherapeutics: Primary screen using the parental adenocarcinoma cell KB-3-1. Potency, µM (top dose mostly 46.1 µM), most hits filed as cytotoxic. KB-3-1 viability, CellTiter-Glo ATP luminescence, 72 h. actives 1.4% (n = 400,000); also: % is scaled to controls: 0 for no effect and ±100 for the full control effect; nearly all actives have a fitted effect of over 60% in size
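Parental KB-3-1 viability, qHTS format: 72 h compound exposure, 37 °C; CellTiter-Glo; media-only wells and DMSO plates as controls; concentration-effect fits on corrected data.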
KB-V1 MDR tox – qHTS assay for MDR1-selective chemotherapeutics: Primary screen using the drug-selected MDR subline cells KB-V1; KB-V1 MDR cells viability, CellTiter-Glo, 72 h; Potency, µM (doses to about 46.1 µM), hits mostly cytotoxic; actives 3.4% (n = 400,000); AID 1347076, 2019; also: % is scaled to controls: 0 for no effect and ±100 for the full control effect; nearly all actives have a fitted effect of over 60% in size
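In this primary screen, KB-V1 cells overexpressing P-gp are incubated with library compounds (lowest to highest concentration) for 72 h at 37 degrees C before a luminescent ATP viability read.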
MCF10A rereplic – A quantitative high throughput screen for small molecules that induce DNA re-replication in MCF 10a normal breast cells; MCF 10A DNA re-replication, Hoechst nuclear intensity, 48 h; Potency, µM (titrated, usually from 46.1 µM), without a hit: at the highest dose activity, positive = re-replication, actives largely listed as activators; actives 2.9% (n = 350,000); AID 624296, 2012; also: % of control where 0% means no effect; nearly all actives have a fitted effect of over 50% in size
The depositor's hits bear a star; i = inactive; u = inconclusive; x = not tested or not shown. In the library only some 8% were active in any assay of this set; here they are far more common. Calls follow the shape of the dose curve; as a rule, active = well fitted curve in the direction sought with a large enough effect; inconclusive = small, poorly fitted or top-dose-only effect, or another doubt; inactive = no such curve, though single readings can be large; an effect the other way counts as inactive or inconclusive. Potency is read from the fitted curve at half-maximal effect.

SMILES	HT1080NT lethal	HT1080 IDH1KD tx	SW480 rereplic	KB-3-1 cytotox	KB-V1 MDR tox	MCF10A rereplic
COc1cccc(NC(=O)CN(C)C(=O)c2ccc3ccccc3c2)c1	4%	-4%	-3%	i	21µM*	-3%
Cn1c(SCCCC(=O)c2ccc(F)cc2)nnc1-c1ccncc1	3%	5%	-5%	i	i	u
C/C(=N\NC(=O)c1ccccn1)c1ccc(Cl)cc1	8%	4%	-8%	i	u	-17%
O=C(N=Nc1c(O)[nH]c2ccc(Br)cc12)c1cc(-c2cccs2)nc2ccccc12	u	13µM*	0%	u	u	u
CCn1c(SCC(N)=O)nc2cc(S(=O)(=O)N3CCOCC3)ccc21	20%	7%	1%	i	i	-2%
CCOc1ccc(NC(=O)N2CCN(S(=O)(=O)c3ccc4c(ccn4C)c3)CC2)cc1	x	x	x	i	i	x
COc1ccc(-c2ccc3c(c2)S(=O)(=O)c2cccc(C(=O)N4CCN(c5ccccn5)CC4)c2C3=O)cc1OC	0%	2%	x	i	u	x
O=C(Nc1nc2c(s1)CN(Cc1ccccc1)CC2)c1cccc(S(=O)(=O)N2CCc3ccccc32)c1	-1%	-22%	16µM*	u	6.5µM*	10µM*
CCOc1nc(SCCOc2ccc(Cl)cc2Cl)nc(N(C)C)n1	26%	5%	-2%	i	21µM*	110%
Cc1cc(Cl)ccc1N=C1N=C(N)c2ccccc21	23µM*	u	5%	i	i	u
CC(C)CCn1c(=O)c2ccccc2n2c(CCl)nnc12	18µM*	u	u	u	i	u
COCCN1C=C(C(=O)OC)C(c2ccccc2Cl)C(C(=O)OC)=C1	1%	15%	21µM*	i	i	13µM*
Cc1ccc(S(=O)(=O)N2CCN(C(=O)COc3ccc(Br)cc3)CC2)cc1	-8%	-11%	-1%	i	16µM*	2%
COc1cc2c(cc1OC)C(C)N(C(=O)c1c(-c3ccccc3)noc1C)CC2 (stereo not given)	u	23µM*	u	u	21µM*	12µM*
CSc1nc2ccc(Nc3nc(N4CCOCC4)nc(N4CCOCC4)n3)cc2s1	u	u	16µM*	u	18µM*	u
COc1ccc(OC)c(S(=O)(=O)N2CCC(c3ccncc3)CC2)c1	x	x	x	i	i	x
Cc1cc(C(=O)N/N=C/c2ccco2)c2ccccc2n1	-15%	-24%	u	i	i	u
O=C(N[C@@H](Cc1ccccc1)C(=O)CCl)OCc1ccccc1	6.5µM*	21µM*	u	u	23µM*	u
CCc1ccc2[nH]c(=O)c(CN(Cc3ccco3)Cc3nnnn3Cc3ccco3)cc2c1	x	x	x	u	i	x
COc1ccc(C2C(Oc3ccccc3)C(=O)N2c2cc(C)ccc2C)cc1OC (stereo not given)	2%	2%	14%	i	6.5µM*	13%
Clc1ccc(Nc2nc(Nc3ccc(Cl)cc3)nc(N3CCOCC3)n2)cc1	x	x	x	i	i	x
c1cc(-c2ccncc2)ccn1	x	x	0.52µM*	i	i	-6%
COc1ccc(-c2cc(CNc3nc(NC(C)C)nc4cc(-c5ccccc5)sc34)on2)cc1	10µM*	12µM*	x	u	21µM*	x
Cn1c(SCC(=O)NC(C)(C)C)nnc1-c1ccc(C(C)(C)C)cc1	-11%	-1%	-2%	i	21µM*	-4%
Cc1cc(NC(=O)c2cccnc2)cc(-c2nc3cc(Cl)ccc3o2)c1O	x	x	x	i	i	x
SMILES	HT1080NT lethal	HT1080 IDH1KD tx	SW480 rereplic	KB-3-1 cytotox	KB-V1 MDR tox	MCF10A rereplic
CCn1c(SCc2ccc(F)cc2Cl)nc(=O)c2c(C(=O)OC)cc(C3CC3)nc21	x	x	x	i	i	x
Cc1ccc2nc(COc3ccccc3NC(=O)C(C)(C)C)cc(=O)n2c1	x	x	x	i	i	x
COc1ccc(OCC(=O)N2CCN(c3nnc(-c4ccccc4)c4ccccc34)CC2)cc1	-26%	-4%	7%	23µM*	2.6µM*	8%
CC(C)c1nn2c(=O)cc(COC(=O)c3cccs3)nc2s1	x	x	x	i	i	x
O=C(CN1CCCN(S(=O)(=O)c2ccc(Br)s2)CC1)Nc1ccc(Cl)cc1	u	18µM*	u	u	i	u
CN(C)c1ccc(/C=C/c2ccnc3ccc(Cl)cc23)cc1	x	x	x	i	i	x
Cc1cc(C)cc(-n2ccnc2SCC(=O)Nc2ccc3c(c2)OCO3)c1	x	x	x	i	i	x
COc1cccc(NC(=O)CSc2nc3c(sc4ccccc43)c(=O)n2CCN(C)C)c1	2%	-10%	-11%	i	i	-2%
Cc1nc(-c2ccc(F)cc2)c(CC(=O)N(C)CC(=O)Nc2ccccc2Cl)s1	0%	-12%	-3%	i	3.7µM*	1%
C/C(=N\Nc1ccc(Cl)cc1)c1c(O)cc(C)oc1=O	u	23µM*	19%	i	i	u
CCC(=O)Nc1ccc(N2CCCCC2)cc1	3%	-4%	-3%	i	i	6%
Cc1ccc2nc(N3C(=O)C(O)=C(C(=O)c4ccco4)C3c3ccc(C)o3)sc2c1 (stereo not given)	u	u	u	i	i	21µM*
Cn1c(=O)[nH]c(=O)c2c1nc(N1CCOCC1)n2Cc1ccccc1	x	x	x	i	i	x

Screens (PubChem BioAssay)
